Pf growth 48h = inhibits P. falciparum growth in the first generation, 48 h; P. falciparum luciferase growth in erythrocytes, 48 h; Potency, µM (highest dose often 28.7 µM), for the others: at the top dose activity change, negative = inhibition, hits mostly inhibitors; 310,000 tested, 5.9% active; AID 504832
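Luminescence readout; reporter = integrated firefly luciferase in P. falciparum. RBC culture at 2% hematocrit, 0.1% parasitemia final, 37 C/5% CO2; decreased signal taken as growth inhibition.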
AmpC no deterg = inhibitors of E. coli AmpC beta-lactamase without detergent; Potency, µM (highest dose often 57.1 µM), inactives show top-dose activity change, negative = inhibition, actives largely listed as inhibitors; AID 485341; 330,000 tested, 0.52% active; AmpC nitrocefin hydrolysis, absorbance 480 nm, 0.0001% Triton;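 further: plate controls were no compound for no effect and no enzyme for full effect; nearly all actives have a fitted effect of over 20% in size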
Target sequence (P00811 whole entry, looked up): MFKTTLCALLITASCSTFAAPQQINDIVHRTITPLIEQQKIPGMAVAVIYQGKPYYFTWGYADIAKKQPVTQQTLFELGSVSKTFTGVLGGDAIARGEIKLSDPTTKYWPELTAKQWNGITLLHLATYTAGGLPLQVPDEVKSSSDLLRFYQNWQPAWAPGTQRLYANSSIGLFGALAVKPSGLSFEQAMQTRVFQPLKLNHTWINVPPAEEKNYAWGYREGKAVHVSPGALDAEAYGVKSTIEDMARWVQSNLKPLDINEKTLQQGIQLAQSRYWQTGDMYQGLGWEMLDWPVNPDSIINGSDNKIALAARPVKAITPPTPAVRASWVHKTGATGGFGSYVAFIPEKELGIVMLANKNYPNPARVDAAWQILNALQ
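AmpC (5.3 nM in the dispensed reagent) in 20 mM phosphate pH 7.0 with 0.01% (detergent screen) or 0.0001% Triton X-100 was preincubated with compounds for 15 min at room temperature. Nitrocefin was then added from an 800 uM solution, and hydrolysis was followed at 480 nm.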
AmpC inh detg = inhibitors of E. coli AmpC beta-lactamase with detergent. AID 485294. 370,000 tested, 0.041% active. P00811. Potency, µM (titrated, usually from 114 µM), for the others: at the top dose activity change, negative = inhibition, usual class: inhibitors. AmpC hydrolysis of nitrocefin, absorbance 480 nm, 0.01% Triton;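 further: 0% = no-compound wells and -100% = no-enzyme wells; nearly all actives have a fitted effect of over 25% in size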
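AmpC (5.3 nM in the dispensed reagent) in 20 mM phosphate pH 7.0 with 0.01% (detergent screen) or 0.0001% Triton X-100 was preincubated with compounds for 15 min at room temperature. Nitrocefin was then added from an 800 uM solution, and hydrolysis was followed at 480 nm.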
Pf growth 96h = inhibits malaria parasite growth, 96 h | P. falciparum luciferase reporter growth, 96 h | Potency, µM (highest dose often 28.7 µM), for the others: at the top dose activity change, negative = inhibition, actives largely listed as inhibitors | 320,000 tested, 6.9% active
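Erythrocytes infected with luciferase-expressing P. falciparum were dispensed at 2% hematocrit and 0.05% parasitemia (final), then incubated with compounds 96 hours at 37 C in 5% CO2. Luminescence after detection reagent addition reported growth.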
AMA1 RON2 block = AMA1-RON2 (P. falciparum) interaction inhibition; 360,000 tested, 0.2% active; Potency, µM (doses to about 58.2 µM), without a hit: at the top dose activity change, negative = inhibition, most hits filed as inhibitors; AlphaScreen AMA1-biotinylated RON2 peptide binding;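 further: 0% = vehicle wells and -100% = peptide control; nearly all actives have a fitted effect of over 45% in size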
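AMA1 (3D7) with his tag at 25 nM final met compounds first, then biotinylated RON2 peptide at 25 nM; detection used donor plus acceptor beads, 10 µg/mL apiece, read by AlphaScreen after 30 min at room temperature.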
HCV inhibitor = HCV inhibition. Huh7.5.1 HCVcc-Cre infection, luciferase reporter, 44 h. Potency, µM (top dose mostly 41.8 µM), for the others: at the highest dose activity change, negative = inhibition, usual class: inhibitors. AID 651820. 340,000 tested, 3.4% active
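HCVcc-Cre virus at an moi near 0.5 was added right after compound to cells cultured 4 h from seeding (1,000 cells/well). Luciferase activity was determined 44 h later, 15 min after substrate addition at RT.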
* hit, by the source's call; u = inconclusive; x = no result given; [ ] = dose if it differs, or a comment. An excerpt weighted towards active compounds, which were near 11% of everything screened. The call rests on the fitted dose curve; in most records, active means well fitted curve in the direction sought with a large enough effect; inconclusive means small, poorly fitted or top-dose-only effect, or another doubt; inactive means no such curve, though single readings can be large; an effect the other way counts as inactive or inconclusive. Unless noted, on the % scale 0 is the no-effect control and ±100 the full control effect; potency means the concentration at half of the fitted maximal effect.

SMILES | Pf growth 48h | AmpC no deterg | AmpC inh detg | Pf growth 96h | AMA1 RON2 block | HCV inhibitor
CNC(=S)N(C)/N=C1/C(=O)N(Cc2c(Cl)cccc2Cl)c2ccccc21 | u | -37% | -5% | u | -25% | 13µM*
Cc1c(C2=CCN(S(=O)(=O)c3cccc(Cl)c3)CC2)c2ccccc2n1CC(=O)N1CCCC1 | x | x | 6% | x | x | x
COc1cccc2c1Oc1ncccc1N(C(=O)Nc1ccc(F)c(Cl)c1)C2 | x | x | 13% | x | x | x
C=CCN1C(=O)c2ccccc2Sc2ccc(C(=O)N3CCN(C)CC3)cc21 | u | 42% | -3% | 9.3µM* | -6% | u
Cn1nnnc1Sc1ncnc2scc(-c3ccc(-c4ccccc4)cc3)c12 | x | -15% | x | x | x | x
Cn1c(=O)cc(SCC(=O)Nc2ccc3c(c2)OCO3)c2ccccc21 | 31% | -23% | 1% | 2.9µM* | 7% | u
Cc1cccc(OCC(=O)NC2CCCC2)c1 | 21% | 1% | -14% | u | -8% | -4%
CCN1/C(=C\C=C(C(C)=O)C(C)=O)Sc2ccccc21 | 0% | 2% | 1% | -10% | -7% | -21%
Cc1nn2c(=O)cc(COC(=O)c3ccc(NC(=O)C4CCCCC4)cc3)nc2s1 | x | x | -7% | x | x | x
CC(C)CCn1c(SCc2ccc(Cl)cc2)nc2c1c(=O)[nH]c(=O)n2C | u | -13% | 6% | 36% | 0% | u
COCc1cc(C)nc(NC2CCCCC2)c1C#N | 3.7µM* | -2% | -9% | -27% | 0% | 6%
O=C(COc1ccccc1)Nc1nnc(SCc2cc(=O)c3ccccc3[nH]2)s1 | x | x | -3% | x | x | x
COc1ccc2cc(CCNC(=O)c3ccc4c(c3)OCO4)c(=O)[nH]c2c1 | u | 2.8µM* | u | 10µM* | -2% | -4%
COc1ccc(-c2ccc(C)cc2)cc1[C@H]1[C@@H]2C=CCC[C@@]2(C)C(=O)N1Cc1ccccc1 | 12µM* | 10% | 4% | u | -12% | 4%
NC(=O)c1ccsc1NC(=O)CSc1n[nH]c(N)n1 | x | -16% | x | x | -1% | -12%
Oc1ccc2ccccc2c1/C=N/c1nccs1 | u | -20% | u | x | -9% | -22%
O=C(CCC(=O)N1CCN(c2ccc(O)cc2)CC1)c1ccc(Br)cc1 | 25% | -38% | -1% | 9.3µM* | x | x
Cc1c(C(=O)NCc2ccc(F)cc2)sc2nc(-c3ccccc3)cn12 | x | x | -1% | x | x | x
COc1ccc(OC)c(CCNC(=O)Cn2ccc3cc(S(=O)(=O)N4CCCCC4)ccc32)c1 | x | x | 17% | x | x | x
Cc1ccc(C2NC(=O)c3c(sc4c3CCN(C)C4)N2)o1 (stereo unspecified) | x | -5% | -13% | 3.7µM* | 69% | -1%
O=C1C(Cc2c[nH]c3ccccc23)NC(=S)N1Cc1ccccc1 (stereo unspecified) | u | u | -14% | 13µM* | 1% | 7%
Cc1ccc(NC(=S)NC2CCN(Cc3ccccc3)CC2)cc1C | u | -20% | -10% | u | -4% | 11µM*
CCN(CC)C(=O)CSC(Nc1ccc(F)cc1)=C(C#N)C#N | 3% | 14µM* | 2% | 0% | 11% | 0%
COc1cccc(C(=O)Nc2cc(OC)ccc2NC(=O)c2ccco2)c1 | -17% | -26% | -1% | u | -11% | u
COC(=O)Cc1ccc(O)c(N)c1 | u | -22% | 4% | 1.9µM* | -5% | u
SMILES | Pf growth 48h | AmpC no deterg | AmpC inh detg | Pf growth 96h | AMA1 RON2 block | HCV inhibitor
COc1ccc(C(=O)NC(=S)NCc2ccco2)cc1OC | 0% | -5% | 5% | 7.4µM* | 5% | -10%
O=C(Nc1ccc(C(F)(F)F)cc1)N1CCN(c2ccnc3cc(Cl)ccc23)CC1 | 1.5µM* | -26% | 11% | u | -4% | 8.9µM*
COc1ccc(C2CC(c3cccs3)=NN2C(=O)c2ccc(Br)o2)cc1 (stereo unspecified) | 1.7µM* | -17% | -7% | u | -10% | 10µM*
COc1ccc(OCC2c3cc(OC)c(OC)cc3CCN2C(=O)c2c(F)cccc2F)cc1 (stereo unspecified) | x | x | 7% | x | x | x
COc1ccc(C2CC(c3cccs3)=NN2C(=O)c2ccco2)cc1OC (stereo unspecified) | 0.26µM* | 42% | -4% | 0.13µM* | -4% | -19%
CCCCCCCCCCCC(=O)OCC(O)C1OCC(O)C1O (stereo unspecified) | -10% | x | x | -6% | x | x
COc1ccccc1CN1C[C@@H]2C[C@@H](c3ccccc3C)N3CCC[C@@]23C1=O | u | 59% | 6% | 207% | -6% | u
Cc1sc2nc(CN(Cc3cccs3)C(=O)NC3CCCCC3)[nH]c(=O)c2c1C | u | -9% | 35µM* | -4% | -11% | 11µM*
Cc1cc(C)cc(NC(=O)CC(C)n2nc(C)cc2C)c1 (stereo unspecified) | x | x | 5% | x | x | x
CC1COC(C)(CC(=O)NN2C(=O)c3ccccc3C2=O)O1 (stereo unspecified) | 28% | -17% | -2% | 2.6µM* | 8% | 7%
Cc1oc2c(C)c3oc(=O)c(CCC(=O)NCCCn4ccnc4)c(C)c3cc2c1C | 13µM* | 255% | -8% | u | -2% | 10µM*
Cc1ccc(OCCCn2c(CO)nc3ccccc32)cc1 | 65% | 13% | u | 7% | -5% | 2%
Cc1ccc(O)c(C(CC(=O)N2CCCC2)c2ccccc2)c1 (stereo unspecified) | -1% | -1% | u | 0.37µM* | -4% | 11%
O=C(CSc1nc2ccccc2n1CC(=O)N1CCCCC1)N1CCCCC1 | -9% | 6% | -5% | -12% | 2% | 6%
CCOc1ccc2nc(N3CCCC(C(=O)NCCc4ccc(OC)cc4OC)C3)sc2c1 (stereo unspecified) | x | x | 17% | x | x | x
O=C(Nc1c(C(=O)N2CCN(c3ccccc3)CC2)oc2ccccc12)c1ccco1 | x | x | -5% | x | x | x
COc1ccc(-c2noc(-c3ccccc3Cl)n2)cc1OC | 224% | -21% | 5% | x | 32% | 10µM*
COc1ccccc1C=NN=C(NN=Cc1ccccc1OC)NN=Cc1ccccc1OC | x | x | x | x | 19% | 13µM*

Source: PubChem (National Center for Advancing Translational Sciences (NCATS))
